Test results taken from PubChem BioAssay (EPA / NIEHS).
“And” between values parts separate entries of the source, which are not always exact repeats. Identical values can stand only once. Some compounds were tested as several samples or in several runs, with calls that do not always agree. The source made the active and inactive calls. The calls were made as follows: active = hit-call score of the fitted dose curve at least 0.9, where 1 is the maximum; inactive = score below 0.9.

What was measured:
[1] = read-out: Matrix Metallopeptidase 9 (MMP9), MMP9 (gene 4318); experiment: BSK_BE3C_MMP9: BioMAP Diversity Plus: BE3C Assay for Matrix Metallopeptidase 9 (MMP9) Biomarker Activity (AID 2284283); settings: primary human bronchial epithelial cells
Procedure, shortened: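 MMP9 is measured by ELISA after a 24 h compound exposure of primary human bronchial epithelial cultures. Parallel SRB staining gives overt cytotoxicity. Values fitted in the positive direction against DMSO.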

[2] = read-out: Plasminogen activator inhibitor-1 (PAI1), SERPINE1 (gene 5054); experiment: BSK_CASM3C_PAI1: BioMAP Diversity Plus: CASM3C Assay for Plasminogen activator inhibitor-1 (PAI1) Biomarker Activity (AID 2284284); settings: primary human coronary artery smooth muscle cells;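 also: PAI-1 protein level measured by ELISA 24 h after dosing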
[3] = read-out: Monocyte Chemoattractant Protein-1 (MCP1), CCL2 (gene 6347); experiment: BSK_hDFCGF_MCP1: BioMAP Diversity Plus: hDFCGF Assay for Monocyte Chemoattractant Protein-1 (MCP1) Biomarker Activity (AID 2284285); settings: primary human foreskin fibroblasts
Procedure, shortened: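 Human foreskin fibroblasts (hDFCGF system) were exposed to compound and secreted MCP-1 was measured by ELISA after 24 hours. Activity was fitted relative to DMSO. Cytotoxicity was checked by SRB total-protein staining in parallel cultures.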

[4] = read-out: Vascular cell adhesion molecule 1 (VCAM1), VCAM1 (gene 7412); experiment: BSK_IMphg_VCAM1: BioMAP Diversity Plus: IMphg Assay for Vascular cell adhesion molecule 1 (VCAM1) Biomarker Activity (AID 2284286); settings: primary human endothelial cells with macrophages
Procedure, shortened: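 Human venular endothelial cells co-cultured with macrophages; VCAM-1 quantified by ELISA 24 h after dosing, fitted in the positive direction against DMSO. Cytotoxicity was checked in parallel cultures by SRB total-protein staining (0.1% SRB after 10% TCA fixation, 560 nm).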

[5] = read-out: Intercellular Adhesion Molecule 1 (ICAM1), ICAM1 (gene 3383); experiment: BSK_hDFCGF_ICAM1: BioMAP Diversity Plus: hDFCGF Assay for Intercellular Adhesion Molecule 1 (ICAM1) Biomarker Activity (AID 2284287); settings: primary human foreskin fibroblasts
Procedure, shortened: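 Primary human foreskin fibroblasts (hDFCGF system) dosed with chemical; ICAM-1 quantified by ELISA at 24 h relative to DMSO. Parallel SRB total-protein staining to assess overt cytotoxicity.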

CD40, CD40 (gene 958) = experiment: BSK_IMphg_CD40: BioMAP Diversity Plus: IMphg Assay for CD40 Biomarker Activity (AID 2284288); settings: primary human endothelial cells with macrophages
Procedure, shortened: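 Venular endothelial cells co-cultured with macrophages (human primary), CD40 measured by ELISA 24 h after dosing. Positive-direction fit vs DMSO baseline; cytotoxicity tracked by SRB total-protein staining in parallel cultures.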

[6] = read-out: TIMP metallopeptidase inhibitor 2 (TIMP2), TIMP2 (gene 7077); experiment: BSK_hDFCGF_TIMP2: BioMAP Diversity Plus: hDFCGF Assay for TIMP metallopeptidase inhibitor 2 (TIMP2) Biomarker Activity (AID 2284289); settings: primary human foreskin fibroblasts
Protocol: BSK_hDFCGF is a cell-based, multiplexed-readout assay that uses foreskin fibroblast, a human skin primary cell, with measurements taken at 24 hours after chemical dosing in a 96-well plate.BSK_hDFCGF_TIMP2 is an assay component measured in the BSK_hDFCGF assay. It measures TIMP-2 antibody related to regulation of gene expression using ELISA technology.Data from the assay component BSK_hDFCGF_TIMP2 was analyzed at the endpoint, BSK_hDFCGF_TIMP2, in the positive analysis fitting direction relative to DMSO as the negative control and baseline of activity. Using a type of binding reporter, gain or loss-of-signal activity can be used to understand protein changes. […]
The levels of cell surface (or secreted, indicated by the prefix "s") biomarker endpoints were measured by ELISA. Overt cytotoxicity to cells in confluent adherent cultures (all systems other than the BT system) was assessed by measuring total protein levels using sulforhodamine B (SRB) staining in parallel cultures at the time of biomarker measurements, indicated as SRB endpoints. For proliferation assays for adherent cell types, individual cell types are cultured at sub-confluence and relative cell numbers quantified by SRB staining at time points optimized for each system (48 h: 3C and CASM3C systems; 72 h: BT and HDF3CGF systems; 96 h: SAg system). […] Plates were read after 6 h.

[7] = read-out: Interleukin-1 alpha (IL1a), IL1A (gene 3552); experiment: BSK_IMphg_IL1a: BioMAP Diversity Plus: IMphg Assay for Interleukin-1 alpha (IL1a) Biomarker Activity (AID 2284290); settings: primary human endothelial cells with macrophages
Procedure, shortened: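 Human venular endothelial cells co-cultured with macrophages, IMphg system. IL-1α is measured by ELISA 24 h after dosing and fitted in the positive direction against DMSO. Cytotoxicity is assessed by SRB staining of parallel cultures.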

[8] = read-out: E-selectin (Homo sapiens) (UniProt P16581); experiment: BSK_IMphg_ESelectin: BioMAP Diversity Plus: IMphg Assay for Eselectin Biomarker Activity (AID 2284291); settings: primary human endothelial cells with macrophages
Procedure, shortened: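 Human venular endothelial cell–macrophage co-culture, E-selectin measured by ELISA 24 h after chemical dosing. Signal fitted in the positive direction against DMSO as negative control and baseline.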

[9] = BSK_IMphg_SRB: Viability Assessment in the BioMAP Diversity Plus: IMphg Assay (AID 2284292); settings: primary human endothelial cells with macrophages;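 also: measured one day after compound addition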
Procedure, shortened: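 Human venular endothelial cells with macrophages, 24 h after chemical dosing; total protein by 0.1% SRB staining after 10% TCA fixation, read at 560 nm. Positive-direction fitting versus DMSO baseline.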

Measured: AC50

Sequence of E-selectin (Homo sapiens) (P16581 whole entry, looked up): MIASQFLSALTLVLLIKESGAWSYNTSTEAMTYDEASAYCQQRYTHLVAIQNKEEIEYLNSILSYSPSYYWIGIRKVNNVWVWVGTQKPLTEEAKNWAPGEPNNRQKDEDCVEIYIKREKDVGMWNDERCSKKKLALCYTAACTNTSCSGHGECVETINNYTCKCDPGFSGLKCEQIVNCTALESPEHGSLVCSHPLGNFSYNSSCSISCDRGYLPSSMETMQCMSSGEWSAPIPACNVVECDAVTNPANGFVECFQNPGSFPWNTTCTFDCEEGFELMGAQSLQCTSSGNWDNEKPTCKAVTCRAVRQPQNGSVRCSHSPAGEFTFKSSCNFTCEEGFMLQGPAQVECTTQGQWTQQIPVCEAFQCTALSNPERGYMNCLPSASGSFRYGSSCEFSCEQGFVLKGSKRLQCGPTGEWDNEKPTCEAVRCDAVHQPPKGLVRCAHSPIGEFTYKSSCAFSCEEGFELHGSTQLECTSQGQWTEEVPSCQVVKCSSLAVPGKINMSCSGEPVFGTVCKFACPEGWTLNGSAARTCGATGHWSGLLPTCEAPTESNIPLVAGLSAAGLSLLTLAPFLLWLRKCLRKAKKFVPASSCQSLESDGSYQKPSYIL

Cn1cnc([N+](=O)[O-])c1Sc1ncnc2nc[nH]c12
inactive: [1] | [2] | [3] | [4] | [5] | CD40, CD40 (gene 958) | [6] | [7] | [9]
active: [4] 9.14 µM | CD40, CD40 (gene 958) 16.4 µM | [8] 2.5 µM and 9.29 µM
